D3 ag – agonists of human D3 dopamine receptor. P35462. D3R DiscoveRx beta-arrestin cells, luminescence, 90 min. max activation, %. 0.58% of 410,000 active. AID 652048; in the data active means max activation above about 30%; further: 0% is about no effect
Target sequence (P35462 whole entry, looked up): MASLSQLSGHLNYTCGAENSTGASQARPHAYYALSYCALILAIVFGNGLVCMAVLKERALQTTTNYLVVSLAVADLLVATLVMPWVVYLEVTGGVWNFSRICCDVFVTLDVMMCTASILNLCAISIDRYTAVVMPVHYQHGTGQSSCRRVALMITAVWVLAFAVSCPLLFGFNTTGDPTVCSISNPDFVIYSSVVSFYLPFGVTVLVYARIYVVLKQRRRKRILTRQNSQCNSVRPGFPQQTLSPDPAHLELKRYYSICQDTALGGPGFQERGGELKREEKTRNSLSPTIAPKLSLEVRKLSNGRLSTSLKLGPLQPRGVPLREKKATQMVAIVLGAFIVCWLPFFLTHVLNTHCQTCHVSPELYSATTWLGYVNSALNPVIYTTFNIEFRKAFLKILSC
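Agonist-mode cell screen: cells plated at 1500/well and incubated overnight at 37 °C, then exposed to library compounds for 90 min at 37 °C. Detection reagent was added for 30–60 min at room temperature, and luminescence was read.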
GLP-1R inv ag – GLP-1 receptor (human) inverse agonism | P43220 | HEK293 GLP-1R CRE-luciferase, luminescence, 24 h; GLP-1R form is constitutively active | Potency, µM (top dose mostly 38.3 µM), for inactives: at the top dose activity change, negative = inhibition, usual class: inhibitors | 1.6% of 410,000 active; further: potency means the concentration at half of the fitted maximal effect; on the % scale 0 is the no-effect control and ±100 the full control effect; nearly all actives have a fitted effect of over 55% in size
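qHTS in 1536-well format: reporter HEK293 cells expressing constitutive GLP-1R activity in DMEM + 10% Nu serum, 24 hr with compounds at 37 deg C, luminescence read after 12 min with detection reagent.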
GLP-1R agonist – activates the human GLP-1 receptor | P43220 | HEK293 GLP-1R CRE-luciferase, luminescence, 4-6 h; cells express a hypersensitive GLP-1R form | Potency, µM (titrated, usually from 45.6 µM), for the others: at the highest dose activation, most hits filed as activators | 0.007% of 380,000 active; further: potency means the concentration at half of the fitted maximal effect; % of control where 0% means no effect
DRD3 antagonist – blocks the human D3 dopamine receptor; 2.5% of 360,000 active; P35462; D3R cells, DiscoveRx beta-arrestin luminescence, antagonist mode; active compounds read low; max response, negative = inhibition, %; in the data active means max response below about -50%; inconclusive means no clear call, values can overlap the other calls; further: on the % scale 0 is the no-effect control and ±100 the full control effect
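Cells plated overnight at 1500 cells/well, then exposed to library compounds with dopamine controls for 90 minutes at 37 degrees C. DiscoveRx reagent added for 30–60 minutes at room temperature; luminescence read, quantitative HTS format.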
GLP1R cytotox – cytotoxicity in counter-screen for GLP-1R inverse agonists | HEK293 cAMP-luciferase reporter cells, luminescence, 24 h | 0.13% of 410,000 active | Potency, µM (doses to about 38.3 µM), inactives show at the highest dose activity change, negative = inhibition, actives largely listed as inhibitors;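 further: loss of luciferase light is scored as toxicity; potency means the concentration at half of the fitted maximal effect; on the % scale 0 is the no-effect control and ±100 the full control effect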
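Step one: seed cells (200 cells/uL, DMEM with 10% Nu serum, 1% pen-strep). Step two: 12-hour incubation at 37 deg C. Step three: pin 23 nL compound, incubate 24 hr. Step four: add luciferase reagent, read luminescence 12 min later.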
ClpP mod – qHTS Assay for Activators of ClpP. 1.9% of 340,000 active. Potency, µM (titrated, usually from 57.5 µM), without a hit: top-dose activity change, negative = active. purified B. subtilis ClpP, FRET peptide cleavage, 20 min. AID 651965, 2013; active means well fitted falling curve with a large enough effect; inconclusive means small, poorly fitted or top-dose-only effect; inactive means no such curve, though single readings can be large or run the other way; further: potency means the concentration at half of the fitted maximal effect; the source files actives as falling curves though it sought activators and does not explain the sign; nearly all actives have a fitted effect of over 65% in size
Target sequence (P80244 whole entry, looked up): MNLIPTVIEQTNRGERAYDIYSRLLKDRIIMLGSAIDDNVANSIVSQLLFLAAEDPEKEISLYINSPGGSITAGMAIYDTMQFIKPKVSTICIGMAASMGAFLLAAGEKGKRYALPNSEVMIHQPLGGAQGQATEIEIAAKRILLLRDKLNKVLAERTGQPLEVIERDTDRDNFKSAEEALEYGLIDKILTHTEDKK
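Purified B. subtilis ClpP, 10 microg/mL final in Tris/HCl pH8 with KCl, BSA, glycerol and Tween-20, cleaved an Abz/nitrotyrosine-quenched decapeptide. Fluorescence (ex 320, em 430) was read at 0 and 20 min at room temperature. Delta was normalized to 5.8 microM ADEP and DMSO/no-enzyme controls.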
Active calls of the source: *; ? = inconclusive; / = no result given; ! = a repeat was not active. This is a sample that favours compounds with a hit; in the whole collection about 5.7% have one here. Unless noted, the call rests on the fitted dose curve; in most records, active means well fitted curve in the direction sought with a large enough effect; inconclusive means small, poorly fitted or top-dose-only effect, or another doubt; inactive means no such curve, though single readings can be large; an effect the other way counts as inactive or inconclusive.

SMILES	D3 ag	GLP-1R inv ag	GLP-1R agonist	DRD3 antagonist	GLP1R cytotox	ClpP mod
CCCc1c(C(=O)N/N=C(\C)c2ccccn2)nnn1-c1nonc1N	-13.1	?	-3.6%	-84.9*	0.7%	-1.0%
CC(NS(=O)(=O)c1ccc2[nH]c(=O)[nH]c2c1)c1ccc(F)cc1 (stereo unspecified)	-10.1	-8.4%	-3.7%	?	-11.8%	-1.1%
CSCCC(NC(=O)COc1ccccc1)C(=O)NCC(C)(C)N1CCOCC1 (stereo unspecified)	1.2	9.0%	5.6%	13.1	-1.2%	0.1%
CC1(C)CC(=O)c2cc(C(=O)NC3CCSC3=O)c(=O)n(-c3ccccc3)c2C1 (stereo unspecified)	-7.3	-20.1%	1.3%	-0.6	7.8%	25.1µM*
CC1Cc2ccccc2N1C(=O)c1ccc(F)c(S(=O)(=O)N2CCOCC2)c1 (stereo unspecified)	-0.1	-22.2%	1.0%	-6.2	-0.5%	28.2µM*
CSc1ccc(CN2CCC(Oc3cccc(C(=O)N4CCCC4)c3)CC2)cc1	-6.8	?	8.8%	-18.0	-24.5%	2.8%
COc1ccc(C(=O)/C=C2/C(=O)Nc3ccccc32)c(OC)c1	-23.1	?	-5.6%	-27.0	10µM*	-17.4%
Cc1c(NC(=O)COC(=O)c2ccccc2O)c(=O)n(-c2ccccc2)n1C	-2.2	29.2%	3.5%	-11.7	5.1%	10.9%
Cc1ccc(Cn2cnc3nc4c(cc3c2=O)CC(C)CC4)cc1 (stereo unspecified)	-3.8	40.1%	/	/	6.4%	-3.8%
C=CCC[C@@H](Cc1ccc(F)cc1)C(=O)OC[C@@H](Cc1c[nH]c2ccccc12)NC(=O)[C@@H](CC=C)CC(=O)N(CCO)Cc1ccccc1	40.7*	?	-1.4%	128.9	?	-1.6%
COc1ccccc1NC(=O)NCC1(N(C)C)CCCCC1	-25.1	-6.6%	4.7%	-81.8*	18.1%	-3.8%
CCCc1nc2ccccc2c(C(=O)OCC(=O)Nc2cccc(S(=O)(=O)N3CCOCC3)c2)c1CC	1.2	?	-12.2%	15.7	-4.4%	-8.5%
CCOC(=O)c1ccc(NC(=O)c2nc[nH]c2C(=O)NC)cc1	48.5*	51.9%	-4.7%	23.7	10.1%	-12.0%
C=CCc1cc(Cl)ccc1OCCNCCOC	-11.6	?	1.9%	-55.5*	1.3%	/
CCc1cc2c(NCCC(=O)O)nc(C)nc2s1	-6.1	-12.9%	-11.6%	-2.5	-2.3%	28.2µM*
OC(COC(c1ccccc1)c1ccccc1)CN1CCN(c2ccccn2)CC1 (stereo unspecified)	55.6*	?	12.2%	-9.2	-15.4%	/
CCN(CC)CCCNC(=O)c1cc2c(-c3cccc(OC)c3)nn(C)c2s1	-6.7	?	-7.1%	-82.2*	-13.9%	4.9%
O=C1CN(C(=O)/C=C/c2ccc(Cl)cc2Cl)CCN1	13.2	40.4%	0.9%	-16.6	7.2%	/
CCc1ccccc1NC(=O)Cn1c(=O)n(-c2ccc(C)cc2)c(=O)c2c1c1cc(C)ccc1n2C	-9.3	3.4%	/	/	25.0%	4.8%
COc1cc(OC)cc(-c2c(-c3cccs3)c3cc(-c4ccc5cc[nH]c5c4)ccc3n2C)c1	22.8	?	-3.8%	16.0	-2.7%	20.9%
O=C(NCC(F)(F)F)c1cc2c(c(-c3cccc(-c4ccccc4F)c3)n1)[C@@H](CCO)N(C(=O)CC1CC1)C2	3.1	?	-0.6%	5.5	?	-4.0%
Cc1cccc(NC(=O)c2ccc3c(c2)OCCO3)c1	-1.1	11.2µM*	8.1%	-4.5	-13.7%	/
Cn1c(C(=O)NCc2cccs2)cc2oc3ccccc3c21	8.6	-11.3%	14.4%	5.5	22.6%	31.6µM*
Cc1ccc2oc(-c3ccco3)nc2c1	-4.9	2.7%	0.9%	6.6	9.3%	11.2µM*!
CCOC(=O)C1CCC(CN(Cc2cccc(Br)c2)S(=O)(=O)c2ccc(C)cc2)CC1 (stereo unspecified)	-15.8	-20.3%	/	/	-5.1%	-5.6%
SMILES	D3 ag	GLP-1R inv ag	GLP-1R agonist	DRD3 antagonist	GLP1R cytotox	ClpP mod
COC(=O)c1cc(NS(=O)(=O)c2ccc(NCc3cccnc3)c([N+](=O)[O-])c2)cc(C(=O)OC)c1	-7.2	10.3%	0.4%	?	10.5%	28.2µM*
COc1ccc(C(=S)N2CCN(C)CC2)cc1	2.2	1.4%	-5.5%	-73.9*	-3.5%	-0.5%
COC(=O)c1oc2ccccc2c1N	-3.7	31.3%	1.0%	3.9	10.1%	25.1µM*
CCOC(=O)C1(CCOc2ccccc2)CCN(Cc2ccccc2O)CC1	-13.9	?	5.0%	0.4	-1.0%	/
NC(=O)CSc1ncnc2c1oc1ccccc12	-1.4	23.4%	13.1%	-21.9	4.6%	-11.5%
COc1ccc2c(c1)c1c(c(=O)n(-c3ccccc3C)c(=O)n1Cc1cccc(C(F)(F)F)c1)n2C	-18.2	-1.2%	0.4%	/	1.3%	3.8%
CCOC(=O)C1(C)CCCN(C(=O)c2ccc(C)c(F)c2)C1 (stereo unspecified)	3.0	10.7%	12.3%	0.4	7.0%	-0.9%
Cc1cc(Cl)c(S(=O)(=O)N2CCCCCC2)cc1OCC(=O)NC1CCCCC1	0.0	0.0%	10.8%	31.2	-5.1%	0.5%
O=C(NCc1ccccc1)c1ccc2c(=O)n(CCCN3CCCC3=O)c(=S)[nH]c2c1	1.6	5.3%	-14.8%	-51.5*	-22.2%	-1.1%
Clc1ccc(-c2nnc(NC3=NCCCCC3)o2)cc1	2.8	4.47µM*	-17.7%	8.0	-3.8%	-0.7%
COc1ccccc1CCC(=O)O	/	/	/	/	/	-4.0%
Cc1ccc(C(=O)N2CCN(CCNC(=O)C(=O)NCc3ccc(Cl)cc3)CC2)cc1	-19.7	-6.9%	-3.0%	-77.6*	-8.3%	0.2%
CCN1CCN(Cc2c(O)ccc3oc(C)c(C(=O)Nc4cccc(C(F)(F)F)c4)c23)CC1	-21.1	?	/	/	-2.5%	-0.3%
Cc1ccc(NS(=O)(=O)c2cccc(C(=O)NCC(c3cccs3)N(C)C)c2)cc1 (stereo unspecified)	-17.9	?	3.7%	-23.9	-5.5%	/
CN(CC(=O)NCCCN1CCOCC1)S(=O)(=O)c1ccc(Cl)cc1	0.3	-29.4%	-2.3%	21.2	-22.3%	20µM*
Oc1ccc(CN2CCCCC2)nc1-c1ccccc1	12.6	2.0%	-3.5%	-51.6*	-12.5%	35.5µM*
CCOc1ccccc1N(C)C(=O)Cn1cnc2sc(C)c(S(=O)(=O)N3CCC(C)CC3)c2c1=O	-5.4	-1.8%	/	/	0.1%	0.1%

Source: PubChem BioAssay (National Center for Advancing Translational Sciences (NCATS))
